# From PubChem
# mIDH1 inhibitor: inhibitors of human mutant IDH1 R132H | O75874 | Potency, µM (titrated, usually from 76.6 µM), inactives show top-dose activity change, negative = inhibition, actives largely listed as inhibitors | IDH1-R132H enzyme, NADPH consumption, diaphorase/resazurin fluorescence | hit rate 0.093% among 390,000; also: potency is read from the fitted curve at half-maximal effect; % is scaled to controls: 0 for no effect and ±100 for the full control effect; nearly all actives have a fitted effect of over 65% in size
# Target sequence (O75874 whole entry R132H, stated change not applied): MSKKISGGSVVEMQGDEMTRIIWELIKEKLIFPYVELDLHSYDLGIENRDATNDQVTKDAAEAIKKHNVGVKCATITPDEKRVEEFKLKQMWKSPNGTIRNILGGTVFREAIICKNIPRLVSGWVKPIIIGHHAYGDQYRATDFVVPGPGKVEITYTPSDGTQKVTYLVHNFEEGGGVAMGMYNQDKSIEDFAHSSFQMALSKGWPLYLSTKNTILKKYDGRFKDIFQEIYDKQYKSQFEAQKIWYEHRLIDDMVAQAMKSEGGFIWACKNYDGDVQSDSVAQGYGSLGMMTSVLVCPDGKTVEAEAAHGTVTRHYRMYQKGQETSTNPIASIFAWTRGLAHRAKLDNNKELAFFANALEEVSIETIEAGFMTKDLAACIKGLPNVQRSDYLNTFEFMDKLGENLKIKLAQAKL
#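 IDH1-R132H (0.5 ug/mL dispensed) in pH 7.5 Tris buffer was preincubated 30 min with compound, then given a substrate mix of 0.016 mM NADPH and 2 mM alpha-KG for 80 min at room temperature; remaining NADPH was read by diaphorase/resazurin fluorescence.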
# TGFb SMAD3 inh: blocks TGF-b signaling; Potency, µM (series often up to 46.1 µM), inactives show top-dose activity, negative = inhibition, hits mostly inhibitors; hit rate 1.2% among 410,000; HepG2 CAGA-GFP TGF-b/SMAD3 reporter, GFP fluorescence, 18 h; TGF-beta stimulated, 500 pg/mL final; also: potency is read from the fitted curve at half-maximal effect; % is scaled to controls: 0 for no effect and ±100 for the full control effect; nearly all actives have a fitted effect of over 65% in size
#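 HEPG2 CAGA-GFP, 1000 cells/well; 2 h settle, 37 C; cpd via pin tool; TGF-b 500 pg/mL final; 18 h, 37 C; GFP imaging ex488/em500-530; %Activity normalised to -TGF-b and +DMSO controls; CRC fit, curve class.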
# HepG2 tox: counter-screen for TGF-b inhibitors: cytotoxicity in HepG2 cells | HepG2 CAGA-GFP viability, ATP luminescence, 18 h | Potency, µM (top dose mostly 46.1 µM), inactives show top-dose activity change, negative = cytotoxicity, usual class: cytotoxic | hit rate 0.76% among 410,000; also: potency is read from the fitted curve at half-maximal effect
#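 CellTiter-Glo luminescence gave cytotoxicity after 18 hours at 37 degrees C. The cells were HepG2 CAGA-GFP in 1% FBS DMEM, stimulated with 500 pg/mL TGF-beta after compound addition. %Activity was normalised to no-cell wells (complete cell-killing) and DMSO (no toxicity), and curves were fitted and classified.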
# ATXN2 expr inh: ATXN2 expression inhibition; HEK-293 ATXN2-luciferase reporter, luminescence, 24 h; Potency, µM (top dose mostly 57 µM), inactives show top-dose activity change, negative = inhibition, most hits filed as inhibitors; hit rate 0.72% among 360,000; also: potency is read from the fitted curve at half-maximal effect; % is scaled to controls: 0 for no effect and ±100 for the full control effect; nearly all actives have a fitted effect of over 55% in size
#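 qHTS (up to 57 uM final) was run with 24 h compound exposure of reporter cells at 37 °C. Each well was multiplexed: SteadyGlo luminescence measured ATXN2-luciferase expression after a fluorogenic Gly-Phe-AFC viability readout (25 uM final).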
# LDHA block: blocks human lactate dehydrogenase A; P00338; purified LDHA, NADH/diaphorase-resazurin fluorescence; hits give low values; activity change, % (values are at about 110 or 230 µM); hit rate 0.15% among 480,000; in the data active = activity change below about -30%; inconclusive = mostly about -25% to -30%;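 also: plate controls were DMSO wells for no effect and wells without enzyme for full effect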
#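 Human LDH5 at 2 nM final in Tris HCl pH 7.4 with 0.06 mM NADH and 0.2 mM pyruvate, reacted 5 minutes at room temperature. Remaining NADH coupled via diaphorase/resazurin; resorufin fluorescence read at 0 and 20 minutes, normalized to enzyme-free and DMSO wells.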
# S2 tox: cell viability loss in ATXN counter-screen. S2 cells (HEK-293 line with an ATXN2-luciferase reporter) viability, CellTiter-Fluor protease fluorescence, 24 h. Potency, µM (titrated, usually from 56.7 µM), actives largely listed as cytotoxic. hit rate 0.49% among 400,000. AID 651635; also: potency is read from the fitted curve at half-maximal effect; nearly all actives have a fitted effect of over 40% in size
# * marks the source's active call; other numbers are inactive results; i = inactive; u = inconclusive; x = no result shown; ! = not confirmed by another sample; [ ] = another dose, or the depositor's remark. Most compounds without a hit are left out; they make up all but 2.2% or so of the library. Unless noted, calls follow the shape of the dose curve; as a rule, active = well fitted curve in the direction sought with a large enough effect; inconclusive = small, poorly fitted or top-dose-only effect, or another doubt; inactive = no such curve, though single readings can be large; an effect the other way counts as inactive or inconclusive.
SMILES,mIDH1 inhibitor,TGFb SMAD3 inh,HepG2 tox,ATXN2 expr inh,LDHA block,S2 tox
CCc1ccccc1OCC(=O)OCC(=O)Nc1cc(C)on1,0%,10%,3.2µM*,-3%,-15,i
Cc1ccc2c(c1C)NC(=O)C21N2CCCC2C(C(=O)c2ccc3ccccc3c2)C12C(=O)Nc1ccccc12 (configuration not stated),2%,16µM*,-39%,x,3,i
CCN1CCN(CCNC(=O)c2ccc(/C=C3/Sc4ccccc4N(Cc4ccccc4C)C3=O)cc2)CC1,0%,18µM*,-94%,u,-6,u
COc1cccc(NC(=O)COC(=O)c2c(C)noc2C)c1,-2%,4%,-98%,x,-1,i
CCOc1cc(C(=O)OCC(=O)NC(=O)NC(C)(C)C)cc(OCC)c1OCC,x,x,x,x,2,x
CCN(C[C@H]1N[C@@](C)(C(=O)OC)[C@H]2C(=O)N(Cc3ccccc3)C(=O)[C@@H]12)C(=O)Nc1ccc(Cl)cc1,1%,0%,-5%,-12%,-3,u
CCN(CC)S(=O)(=O)c1cc(NC(=O)CCCOc2ccc(C(C)=O)cc2)ccc1C,5%,0%,-7%,-23%,-1,i
COc1ccc(Nc2c3c(nc4ccccc24)CCC3)c(OC)c1,8%,u,-32%,-33%,-2,i
COC(=O)C(C)Oc1ccc2c(-c3ccccc3)cc(=O)oc2c1 (configuration not stated),x,x,x,x,-32*,x
Nc1c(C(=O)Nc2ccccc2)c2nc3ccccc3nc2n1CCCN1CCOCC1,-2%,u,14µM*,u,5,i
O=C(Nc1cccc(C(F)(F)F)c1)C1CCCN(S(=O)(=O)c2cccc3nsnc23)C1 (configuration not stated),-4%,6.3µM*,-17%,-12%,-4,i
Cc1cccc(NCc2cc(C(C)(C)C)c(O)c(C(C)(C)C)c2)c1,x,x,x,x,55,x
O=C(OCC(=O)N1CCC(Cc2ccccc2)CC1)c1ccccc1NCCO,-6%,1%,1%,0%,-8,i
Cc1c(C(=O)Nc2ccc(Br)cc2F)oc2ccc(S(=O)(=O)N3CCC4(CC3)OCCO4)cc12,18%,-4%,2%,x,-2,x
Cc1ccc(C(=O)Nc2ccc3c(c2)OCO3)cc1,2%,-23%,-21%,-11%,10,i
O=C1c2cc(F)ccc2-n2c1nc1ccccc1c2=O,2%,u,1.1µM*,u,26,i
COc1ccc(Nc2oc(COc3ccc(C)cc3)nc2C#N)cc1,3%,u,-23%,x,2,x
Cc1nn(-c2cc(C(F)(F)F)ccc2Cl)c2nc(C(F)(F)F)[nH]c(=O)c12,7%,u,6%,-1%,-3,u
COc1ccc(/C=C/C(=O)N2c3ccccc3Sc3ccc(C(F)(F)F)cc32)cc1,1%,-13%,1%,-17%,0,i
COCCCN(C(=O)CSCC(=O)Nc1cccc(C)c1)c1c(N)n(Cc2ccccc2)c(=O)[nH]c1=O,1%,-1%,-3%,1%,-5,u
CNc1ccccc1C(C)(C)c1cc(-c2ccco2)n[nH]1,0%,-8%,-17%,-7%,10,i
Cc1cccc(N2CCN(C(=O)CCNS(=O)(=O)c3ccc4c(c3)oc(=O)n4C)CC2)c1C,-10%,-26%,-6%,-33%,-6,i
COCCOc1nc2c(c(=O)n(C)c(=O)n2C)n1C(C)c1ccccc1 (configuration not stated),x,x,x,x,-36*,x
CCOc1ccc(CN2CCN(Cc3ccc4c(c3)c3ccccc3n4CC)CC2)cc1,-8%,10µM*,-76%,x,-12,x
O=C(Cn1cc(S(=O)(=O)Cc2ccccc2Cl)c2ccccc21)Nc1cccc(C(F)(F)F)c1,-11%,u,16µM*,x,-10,x
SMILES,mIDH1 inhibitor,TGFb SMAD3 inh,HepG2 tox,ATXN2 expr inh,LDHA block,S2 tox
COc1cc(/C=C2/CCC/C(=C\c3cc(O)c(OC)c(Cl)c3)C2=O)cc(Cl)c1O,-15%,u,13µM*,u,12,x
CC1CC(=O)c2c(cc3c(-c4c(O)cc(O)c5c(O)c6c(cc45)OC(C)CC6=O)c(O)cc(O)c3c2O)O1 (configuration not stated),-26%,u,-103%,20µM*,4,i
Cc1ccc2nc(N)[nH]c(=O)c2c1Sc1ccncc1,x,x,x,13µM*,x,i
COc1cc(NC(=O)CCl)ccc(=O)c1,-3%,u,0.71µM*,x,5,u
Cn1nnnc1Sc1ncnc2scc(-c3ccc(F)cc3)c12,-10%,11µM*,10µM*!,u,-6,u
O=C1C=C(c2ccccc2)C[C@H](c2cccs2)[C@H]1n1nnc([N+](=O)[O-])n1,19%,-31%,2%,u,16,28µM*
CC(=O)c1ccc(-c2ccc(C(=O)Nc3nc(-c4ccccn4)cs3)o2)cc1,13%,13µM*,-58%,-38%,0,i
O=C(CCl)Nc1cccc(Oc2ccccc2)c1,1%,8.9µM*,-92%,9.5µM*,-3,x
CCC(CC)COC(=O)C1=C(C)NC(=O)NC1c1ccc(N(C)C)cc1 (configuration not stated),3%,u,7.9µM*,x,-6,i
CC#CCOCC1CNC(=O)O1 (configuration not stated),14%,1%,-4%,x,1,i
CCN(CC)c1ccc(S(=O)(=O)N2CCOCC2)cc1NS(C)(=O)=O,-6%,0%,5%,-7%,-6,u
CC(O)(c1ccccc1)c1nc(-c2csc3ccccc23)cs1 (configuration not stated),x,u,-29%,2%,-2,i
Cc1cccc(C(=O)NCCc2ccc(S(N)(=O)=O)cc2)c1[N+](=O)[O-],4%,0%,-20%,-8%,-6,i
CCc1ccc(C(=O)c2cnc3cc(OC)c(OC)cc3c2N2CCOCC2)cc1,x,x,x,x,6,x
COc1ccc(C(=O)Nc2ccc3c(c2)nc(CCNC(=O)c2ccco2)n3C)cc1,-3%,26%,6%,18%,-1,i
COc1ccc(C(=O)NNC2=C(C(=O)C(F)(F)F)CCC2)cc1,9%,8.9µM*,-50%,-33%,-1,i
Cc1ccc(NC(C)c2cc(Cl)ccc2O)cc1 (configuration not stated),3%,0%,11µM*,-3%,0,i
COC(=O)C1=C(C)N(Cc2ccccc2)C(=NCc2ccccc2)N[C@H]1c1ccccc1,-16%,u,14µM*,u,-8,u
COc1ccccc1-c1ccc([C@@H]2C[C@H]3[C@H](CON3C)CN2C(=O)c2ccco2)cc1,-1%,-8%,-23%,-4%,-32*,i
